PubChem BioAssay (NCATS)
Inconclusive results are not listed. Calls of active or inactive are those of the source. The call rests on the fitted dose curve; in most records, active means well fitted inhibition curve with a large enough effect; inconclusive means small, poorly fitted or top-dose-only effect; inactive means flat fitted curve, though single readings scatter.

Experiments:
[1] = target: Glutathione peroxidase 1 (Homo sapiens) (UniProt P07203); test: Primary qHTS Assay for Inhibitors of Recombinant Selenoprotein Glutathione Peroxidase 1 (GPX1) (AID 1845191); conditions: recombinant GPX1, GR-coupled NADPH fluorescence, 15 min; series mostly up to 48.8 µM; further: nearly all actives have a fitted effect of over 65% in size
Chain of Glutathione peroxidase 1 (Homo sapiens) (P07203 whole entry, looked up): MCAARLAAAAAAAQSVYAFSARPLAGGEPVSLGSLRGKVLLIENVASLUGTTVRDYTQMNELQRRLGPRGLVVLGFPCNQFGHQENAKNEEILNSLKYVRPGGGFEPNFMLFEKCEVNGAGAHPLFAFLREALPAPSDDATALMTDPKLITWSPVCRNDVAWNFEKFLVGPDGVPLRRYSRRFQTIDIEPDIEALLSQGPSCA
In short: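 10 nM GPX1 + cpd, 30 min RT; start w/ 1 mM GSH, 0.5 mM cumene hydroperoxide, 0.5 mM NADPH, 100 nM GR, 0.01% BSA; buffer 50 mM Tris-HCl pH 7.5, 2 mM EDTA, 150 mM NaCl; Fl 340/450, 0 & 15 min.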

[2] = target: Phospholipid hydroperoxide glutathione peroxidase GPX4 (Homo sapiens) (UniProt P36969); test: Primary qHTS Assay for Inhibitors of Recombinant Selenoprotein Glutathione Peroxidase 4 (GPX4) (AID 1845192); conditions: recombinant GPX4, GR-coupled NADPH fluorescence, 15 min; series mostly up to 50 µM; further: nearly all actives have a fitted effect of over 65% in size
Chain of Phospholipid hydroperoxide glutathione peroxidase GPX4 (Homo sapiens) (P36969 whole entry, looked up): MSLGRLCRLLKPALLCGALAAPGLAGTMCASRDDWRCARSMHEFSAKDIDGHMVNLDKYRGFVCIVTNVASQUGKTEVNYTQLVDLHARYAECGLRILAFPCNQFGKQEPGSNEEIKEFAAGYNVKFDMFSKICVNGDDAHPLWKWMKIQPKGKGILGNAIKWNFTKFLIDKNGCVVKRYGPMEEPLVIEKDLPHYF
In short: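 NADPH consumption, followed by fluorescence at 340/450 nm between 0 and 15 min, reports GPX4 activity via coupled glutathione reductase (100 nM). Enzyme 200 nM was pre-exposed to compound 30 min; 0.5 mM cumene hydroperoxide and 1 mM GSH served as substrates.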

[3] = target: Luciferin 4-monooxygenase (Photinus pyralis) (UniProt P08659); test: Primary firefly luciferase (FLuc) qHTS assay for identification of artifact compounds. (AID 1845220); conditions: purified firefly luciferase, luminescence, 5 min; series mostly up to 54.1 µM; further: nearly all actives have a fitted effect of over 60% in size
In short: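 FLuc 10 nM; luciferin 10 uM; ATP 10 uM; Tris-acetate pH 7.6, Mg-acetate 10 mM; 15 min RT preincubation; 5 min reaction; luminescence.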

Measured: Potency

CC1=CC(=O)CC(C)(CO[C@@H]2O[C@H](CO)[C@@H](O)[C@H](O)[C@H]2O)C1(O)/C=C/C(C)=C/C(=O)O (some centres undefined)
inactive: all assays above

CC1CCC2C(C)(C)C(O)CCC2(C)C12Cc1c(O)cc3c(c1O2)CN(C(CCC(N)=O)C(=O)O)C3=O (centres undefined)
inactive: all assays above

CCn1c2ccccc2c2cc(CNC)ccc21
inactive: all assays above

CC[C@H]1OC(=O)[C@H](C)[C@@H](O[C@H]2C[C@@](C)(OC)[C@@H](O)[C@H](C)O2)[C@H](C)[C@@H](O[C@@H]2O[C@H](C)C[C@H](N(C)C)[C@H]2O)[C@@](C)(O)C[C@@H](C)[C@@H]2N[C@@H](COCCOC)OC([C@H]2C)[C@]1(C)O
inactive: all assays above

CC1[C@@H](O)[C@@H](O)C2[C@]3(C)C(C[C@H]4OC(=O)[C@H](O)[C@]1(O)[C@@]24C)C(C)(O)C[C@H](O)[C@H]3O (some centres undefined)
inactive: all assays above

CCC(CCO[C@@H]1O[C@H](CO[C@H]2OC[C@](O)(CO)[C@H]2O)[C@@H](O)[C@H](O)[C@H]1O)C(C)(C)O (some centres undefined)
inactive: all assays above

C=C1CCC2[C@@](C)(C=O)CCC[C@]2(C)[C@H]1CC/C(C)=C/CO (some centres undefined)
inactive: all assays above

OCC1=CC[C@@H]2C=CO[C@@H](O[C@@H]3O[C@H](CO)[C@@H](O)[C@H](O)[C@H]3O)[C@H]12
inactive: all assays above
